# Results taken from PubChem BioAssay AID602382 (Sanford-Burnham Center for Chemical Genomics, 2012).
# The other results are listed elsewhere or left out. Unmarked numbers belong to inactive results. How the calls were made is not given here.
# Test: spectral interference with molecular beacon fluorescence, dose response, artefact control for DNMT1 inhibitor project, biochemical, fluorescent molecular beacon (AID 602382)
# Conditions: spectral interference counter-screen
smiles,measurement,value
Cc1c(C(=O)O)cccc1-n1c(C)cc(/C=C2\C(=O)NC(=O)N(c3ccc4c(c3)OCO4)C2=O)c1C,IC50,> 99 µM
